Screening results deposited in PubChem by National Center for Advancing Translational Sciences (NCATS).
G9a block: G9a (human) methyltransferase inhibition; G9a H3K9 monomethylation, AlphaScreen, 2 h; Potency, µM (titrated, usually from 102 µM), most hits filed as inhibitors; AID 504332; 350,000 tested, 8.8% active; Q96KQ7; further: nearly all actives have a fitted effect of over 75% in size
Target sequence (Q96KQ7 913-1193 limits assumed): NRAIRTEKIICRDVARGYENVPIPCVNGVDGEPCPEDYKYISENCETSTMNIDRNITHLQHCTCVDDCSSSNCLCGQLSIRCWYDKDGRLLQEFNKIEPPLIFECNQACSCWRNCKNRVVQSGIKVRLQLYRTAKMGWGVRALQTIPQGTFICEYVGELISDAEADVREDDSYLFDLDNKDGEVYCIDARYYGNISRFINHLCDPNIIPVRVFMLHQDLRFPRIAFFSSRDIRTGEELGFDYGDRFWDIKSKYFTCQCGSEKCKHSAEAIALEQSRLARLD
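Quantitative HTS format: methyltransferase activity on a biotin-tagged H3K9 peptide is measured by AlphaScreen, using a rabbit anti-monomethyl-H3K9 antibody with streptavidin donor and anti-IgG acceptor beads. Final levels are 20 nM enzyme, 500 nM peptide, 20 uM SAM; 2 h RT.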
JMJD2A Tudor: blocks the human JMJD2A Tudor domain; AlphaScreen JMJD2A-Tudor / H3K4me3 peptide binding; 390,000 tested, 4.4% active; Potency, µM (titrated, usually from 114 µM), actives largely listed as inhibitors; AID 504339; further: nearly all actives have a fitted effect of over 50% in size
PLK1 PBD inh: PLK1 (human) polo-box domain binding inhibition; P53350; Plk1 PBD binding of FITC phosphopeptide, fluorescence polarization; Potency, µM, most hits filed as inhibitors; 360,000 tested, 2.8% active; further: series mostly up to about 57 µM; nearly all actives have a fitted effect of over 65% in size
PI5P4K alpha inh: PI5P4K alpha (human) kinase inhibition; max response, %; 330,000 tested, 1.2% active; PI5P4Kalpha enzyme, ADP-Glo luminescence, 60 min; stronger effect = lower value; active means max response of -50% or lower; inconclusive means between -30% and -50%; inactive means -30% or higher; further: value at the top dose of about 77 µM
Target sequence (P48426 whole entry, looked up): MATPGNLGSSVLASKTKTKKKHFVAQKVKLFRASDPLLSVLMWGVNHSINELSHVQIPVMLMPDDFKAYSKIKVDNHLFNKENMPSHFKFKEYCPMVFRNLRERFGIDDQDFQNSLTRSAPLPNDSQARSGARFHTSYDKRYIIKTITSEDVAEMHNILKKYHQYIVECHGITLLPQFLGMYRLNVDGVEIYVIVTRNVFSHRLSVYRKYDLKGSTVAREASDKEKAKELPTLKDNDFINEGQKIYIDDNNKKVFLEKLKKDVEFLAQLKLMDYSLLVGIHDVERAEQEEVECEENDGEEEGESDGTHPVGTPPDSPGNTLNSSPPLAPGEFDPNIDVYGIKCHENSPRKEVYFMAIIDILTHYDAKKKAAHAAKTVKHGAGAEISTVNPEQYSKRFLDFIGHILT
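qHTS, 1536-well: enzyme/substrate mix, compound by pin tool, 5 microM ATP final; RT 60 min; ADP-Glo reagents 1 (45 min) then 2 (30 min); luminescence.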
HP1b chromo inh: HP1-beta chromodomain-methylated histone interaction inhibition. P83916. Potency, µM (highest dose often 114 µM), hits mostly inhibitors. AlphaScreen HP1-beta / biotin-H3K9me3 peptide binding. 390,000 tested, 0.56% active; further: nearly all actives have a fitted effect of over 70% in size
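Compound inhibition of the preformed complex between 50 nM HP1-beta and 50 nM biotinylated H3K9me3 peptide was read by AlphaScreen. Buffer was PBS pH 7.4 with 0.01% Tween-20. Incubations ran 30 min at room temperature, with 10 ug/mL donor/acceptor beads.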
BAZ2B block: inhibitors of human BAZ2B bromodomain; Potency, µM (highest dose often 114 µM), usual class: inhibitors; 360,000 tested, 4.4% active; AlphaScreen BAZ2B-H3K14Ac peptide displacement; Q9UIF8; AID 504333; further: nearly all actives have a fitted effect of over 60% in size
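In this displacement format the biotinylated H3(5-23) peptide acetylated at Lys14 serves as ligand at 50 nM, with BAZ2B at 50 nM in PBS pH 7.4 containing 0.01% Tween-20. Donor and acceptor beads are 10 ug/mL final.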
A number is an active result; . = inactive; ? = inconclusive; / = not tested or not shown; [ ] = another dose, or the depositor's remark. The list is not random: actives were taken first. Their share in the collection is about 12%. Unless noted, the call rests on the fitted dose curve; in most records, active means well fitted curve in the direction sought with a large enough effect; inconclusive means small, poorly fitted or top-dose-only effect, or another doubt; inactive means no such curve, though single readings can be large; an effect the other way counts as inactive or inconclusive.

SMILES | G9a block | JMJD2A Tudor | PLK1 PBD inh | PI5P4K alpha inh | HP1b chromo inh | BAZ2B block
COc1ccc(N2CCN(CC(=O)c3ccc(O)c(C)c3O)CC2)cc1 | 40µM | ? | . | . | . | ?
O=C(C1CCN(S(=O)(=O)Cc2ccccc2)CC1)N1CCN(c2ccc(F)cc2)CC1 | . | . | / | / | . | .
CCC(C)n1c(OC)nc2c1c(=O)n(C)c(=O)n2C (configuration not stated) | . | 11.2µM | 2.67µM | . | . | .
N#Cc1c(-c2ccccc2)cc(-c2ccccc2)nc1SCCC(=O)O | / | . | 21µM | . | . | .
Cc1cnc(C(=O)OCC(=O)c2ccccc2)cn1 | ? | . | . | . | . | .
CCCc1nc2ccc([N+](=O)[O-])cc2[nH]1 | / | . | . | . | . | .
Cc1cccc(C)c1-n1nnnc1C1(C)CCC(=O)N1CC(F)(F)F (configuration not stated) | / | / | . | . | / | /
O=C(O)c1ccc(Nc2ccc(Cl)c(Cl)c2)c([N+](=O)[O-])c1 | . | . | . | -52 | . | .
COCCNC(=O)C(=O)Nc1cc2c3c(c1)CCC(=O)N3CCC2 | . | . | . | . | . | .
COc1cnc(-c2ccccn2)nc1Sc1ccc(F)cc1 | . | ? | . | . | . | 28.2µM
CCOc1ccc(-c2n[nH]c(=S)n2Cc2ccccc2)cc1 | 3.5µM | 45µM | . | . | . | .
CCN(CC)C(=O)C1CCN(CC2CC=CCC2)CC1 (configuration not stated) | 13µM | 6.3µM | . | . | . | 56µM
Oc1ccc(Br)cc1/C=N/n1c(-c2ccccc2)n[nH]c1=S | / | ? | ? | . | . | ?
COc1ccc(C(C)NC(=O)C2CCN(CCCc3ccccc3)CC2)cc1OC (configuration not stated) | / | / | . | . | / | /
COc1ccc(N2CCN(C(=O)c3ccc(C(C)(C)C)cc3)CC2)cc1 | ? | 56.2µM | . | . | ? | 44.7µM
COc1ccc(Nc2cc(C(=O)NCCCN(C)C3CCCCC3)c3ccccc3n2)cc1 | . | ? | / | / | ? | /
Cc1ccccc1C(=O)NNC(=S)NC(=O)c1cccnc1 | 6.3µM | . | . | . | . | .
COc1ccc(S(=O)(=O)N2CCOC2CNC(=O)C(=O)NCCc2ccccc2)cc1 (configuration not stated) | / | . | . | . | . | .
Cc1ccc2ccc(C(Nc3ccccc3)c3ccccc3)c(O)c2n1 (configuration not stated) | / | / | . | . | / | /
CCC(=O)NC(=S)Nc1ccc(NC(=O)c2ccc(C)c([N+](=O)[O-])c2)cc1 | 7.9µM | . | . | . | . | .
Cc1noc(NS(=O)(=O)c2ccc(N/C=C\C(=O)c3ccccc3)cc2)c1C | 50µM | .[11.4 µM] | ? | . | . | .
CCNC(=O)C1(C)CCCN(C(=O)c2cc(-c3cccs3)oc2C)C1 (configuration not stated) | / | / | . | . | / | /
Cc1ccc(/C=C2/NC(=O)N(c3ccccc3)C2=O)o1 | .[0.501 µM] | . | . | / | . | 56µM
NC(=O)OC[C@@H]1[C@H](NC(=O)/C(=N/OCC(=O)O)c2csc(N)n2)C(=O)N1S(=O)(=O)O | .[12.7 µM] | / | / | / | / | /
Cc1ccc(CN2CCN(C3CCNCC3)C(=O)C2=O)cc1 | . | . | / | / | . | .
SMILES | G9a block | JMJD2A Tudor | PLK1 PBD inh | PI5P4K alpha inh | HP1b chromo inh | BAZ2B block
COc1cc2cc(C(c3nnnn3C3CCCC3)N3CCCCC3)c(=O)[nH]c2cc1OC (configuration not stated) | .[12.7 µM] | . | . | / | . | .
COc1ccccc1C=C1SC(=S)NC1=O | / | . | 27µM | -72 | . | /
S=C(Nc1ccc(Cl)cc1Cl)N1CCCCC1 | . | . | . | . | ? | .
CCOC(=O)C1=C(O)/C(=C/c2ccc(-c3ccccc3C(=O)O)o2)SC1=Nc1ccc(C)cc1 | . | 50.1µM | ? | -98.9 | . | .
C=CCSC(=S)NC1CCS(=O)(=O)C1 (configuration not stated) | 50µM | . | ? | . | . | .
COCCn1c(CNC(=O)c2cccc(C)c2)nc2cccnc21 | . | . | / | / | . | .
CCOC(=O)c1ccc(N=Cc2nc(-c3ccccc3)oc2OC(C)=O)cc1 | 7.9µM | . | 4.7µM | / | . | .
Cc1ccc(OCC(=O)Nc2cc(S(=O)(=O)N3CCCCC3)ccc2N2CCN(C)CC2)c(C)c1 | 45µM | ? | . | . | . | ?
COc1ccc(Cl)cc1NS(=O)(=O)c1cccc(C(=O)NCCCN2CCCC2=O)c1 | . | . | . | . | . | .
O=C1OC2(CCCC2)OC(=O)C1=Cc1c[nH]c2ccccc12 | / | 89.1µM | ? | . | . | .
O=C(Oc1ccc(=O)n(-c2ccccc2)n1)c1cccc(Cl)c1 | / | . | 6.7µM | . | . | .
CC(C)CN(C(=O)CSc1nnc2c(Cl)cc(C(F)(F)F)cn12)C1CCS(=O)(=O)C1 (configuration not stated) | . | . | 26.7µM | . | . | .
CC(c1n[nH]c(=S)n1Cc1ccccc1)N(C)C (configuration not stated) | 10µM | ? | 19µM | . | . | .
Cc1ccc(Cl)cc1N1CCN(S(=O)(=O)c2cn(C)c(C)n2)CC1 | . | 56µM | / | / | . | .
O=C(CSc1nnc(NC(=O)c2c(F)cccc2F)s1)NCC1CCCO1 (configuration not stated) | 20µM | . | . | . | . | .
Cn1c(=O)[nH]c(=O)c2c1nc(SCCO)n2Cc1ccccc1Cl | 45µM | ? | 24µM | . | . | .
CNS(=O)(=O)c1ccc(N=Cc2c(C)[nH]n(-c3ccc(C)cc3C)c2=O)cc1 | ? | . | . | . | . | .
CC(C)Oc1ccc(CNC(=O)Cn2ncn3nc(-c4cccs4)cc3c2=O)cc1 | . | . | / | / | . | .
CC(C)C[C@@H](CNCC(=O)[C@H](CC(C)C)NC(=O)c1[nH]cnc1C(=O)N[C@@H](C)CN)NC(=O)c1nc[nH]c1C(=O)N[C@@H](CC(=O)O)C(=O)O | / | 50.1µM | ? | ? | . | /
O=C(CN1CCCCCC1)Nc1ccccc1 | 4µM | 8.9µM | . | . | ? | 50µM
Cc1nc2ccccc2c(C)c1CC(=O)N(CC(C)C)c1c(N)n(Cc2ccccc2)c(=O)[nH]c1=O | .[0.501 µM] | . | . | . | . | .
O=C(CSc1oc(-c2ccc(F)cc2)nc1S(=O)(=O)c1ccc(Cl)cc1)c1ccccc1 | . | . | / | / | . | .
CCOC(=O)N(C)c1c(CC)nc2c(OCc3ccc(Cl)cc3)cccn12 | / | / | . | . | / | /
Cc1ccccc1C(=O)N1CCC1(C)C(=O)NC(C)C (configuration not stated) | / | / | . | . | / | /
COc1ccc(N2CCN(S(=O)(=O)CCNC(=O)c3ccco3)CC2)cc1 | .[2.33 µM] | . | . | . | . | .
COc1cc2c(cc1OC)C(c1cc(OC)c(OC)cc1[N+](=O)[O-])N(C(C)=O)CC2 (configuration not stated) | 70.8µM | . | . | . | . | .
CCN(CC)S(=O)(=O)c1cccc(-c2nnc(SCC(=O)NC)n2N)c1 | . | . | . | . | . | .
COc1ccc(C(=O)Nc2c(N)nc(SCC(=O)NCC3CCCO3)[nH]c2=O)cc1 (configuration not stated) | .[12.7 µM] | . | . | . | . | .
